{
  "source": "paper PMC5540273",
  "about": "(PLoS ONE, 2017);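 further: kd values determined as follow-up on hits from a single-replicate KINOMEscan panel screen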",
  "data": [
    {"system": "ADCK4", "units": {"Kd": "nM"}, "values": [
      {"compound": "Cc1cc(NCC(c2ccccc2)c2ccccc2)nc(NCc2ccc(C(F)(F)F)cc2)n1", "note": "[GW497681]", "Kd": 2300},
      {"compound": "Cl.Oc1ccc(-c2nc(-c3ccccc3)[nH]c2-c2ccncc2)cc1", "note": "[SB-428218]", "Kd": "> 10000"},
      {"compound": "CCn1c(-c2cccnc2O)nc2cnccc21", "note": "[SB-736715]", "Kd": "> 10000"}
    ]},
    {"system": "AURKA", "units": {"Kd": "nM"}, "values": [
      {"compound": "COc1cc(Nc2nccc(N3CCC(NC(=O)Nc4cc(C)ccc4C)C3)n2)cc(OC)c1OC", "note": "(stereo not shown) [GSK1379762]", "Kd": 1100},
      {"compound": "Clc1cc(Cl)cc(Nc2ccnc(Nc3cc(Cl)cc(Cl)c3)n2)c1", "note": "[GSK175726]", "Kd": "> 10000"},
      {"compound": "COc1cc2ncnc(Nc3ccc4nc(-c5ccccc5)[nH]c4c3)c2cc1OC.Cl", "note": "[GW282450]", "Kd": 2300},
      {"compound": "Fc1cc(Cl)ccc1Nc1ccnc2cc(-c3ccc(CN4CCCCC4)o3)ccc12", "note": "[GW560116]", "Kd": "> 10000"},
      {"compound": "C[C@@H]1CCCCN1c1cc(-c2ccc3c(N)n[nH]c3c2)nc(N)n1", "note": "[GSK2258759]", "Kd": "> 10000"},
      {"compound": "COc1ccccc1CNC(=O)c1cc(C(=O)c2ccccc2C)c[nH]1", "note": "[GSK364507]", "Kd": "> 10000"},
      {"compound": "Nc1ncnc2[nH]c(-c3ccccc3)nc12", "note": "[AH5015]", "Kd": "> 10000"}
    ]},
    {"system": "AURKB", "units": {"Kd": "nM"}, "values": [
      {"compound": "COc1cc(Nc2nccc(N3CCC(NC(=O)Nc4cc(C)ccc4C)C3)n2)cc(OC)c1OC", "note": "(stereo not shown) [GSK1379762]", "Kd": 240},
      {"compound": "Cn1ccc2ncnc(Oc3ccc(Nc4nc5ccccc5[nH]4)cc3)c21", "Kd": 59},
      {"compound": "Cn1ccc2ncnc(Oc3ccc(NC(=O)Nc4ccccc4)cc3)c21", "Kd": 110},
      {"compound": "O=C(Nc1ccc2c(c1)OCO2)NC1CCN(c2ccnc(Nc3ccc(F)cc3)n2)C1", "note": "(stereo not shown) [GSK1379724]", "Kd": 6900},
      {"compound": "COc1ccc(CNC(=O)NC2CCN(c3ccnc(Nc4cc(OC)c(OC)c(OC)c4)n3)C2)cc1", "note": "(stereo not shown) [GSK1379748]", "Kd": 330},
      {"compound": "Cc1ccc(C(=O)Nc2ccc(Nc3ccnc4cc(-c5ccccn5)ccc34)cc2O)cc1.Cl", "note": "[GW440146]", "Kd": 290},
      {"compound": "Cn1cncc1-c1ccc2ncnc(Nc3ccc(OCc4ccccc4)cc3)c2c1", "note": "[GW320571]", "Kd": "> 10000"}
    ]},
    {"system": "AURKC", "units": {"Kd": "nM"}, "values": [
      {"compound": "COc1cc(Nc2nccc(N3CCC(NC(=O)Nc4cc(C)ccc4C)C3)n2)cc(OC)c1OC", "note": "(stereo not shown) [GSK1379762]", "Kd": 200},
      {"compound": "Cn1ccc2ncnc(Oc3ccc(NC(=O)Nc4ccccc4)cc3)c21", "Kd": 110},
      {"compound": "COc1cccc(-c2cc(-c3c[nH]nc3-c3ccccn3)ccn2)c1", "note": "[GW680338]", "Kd": "> 10000"},
      {"compound": "Cc1ccc(C(=O)Nc2ccc(Nc3ccnc4cc(-c5ccccn5)ccc34)cc2O)cc1.Cl", "note": "[GW440146]", "Kd": 500},
      {"compound": "COc1cc2ncn(-c3cc(OCC4CCCO4)c(C(N)=O)s3)c2cc1OC", "note": "(stereo not shown) [GSK204607]", "Kd": "> 10000"}
    ]}
  ]
}
